Source: PubChem BioAssay
Gal4-VP16 FLuc: VP16 counterscreen qHTS for inhibitors of ROR gamma transcriptional activity; Drosophila S2 Gal4-VP16 UAS-luciferase, luminescence, 20 h; AID 2546, 2010; Potency, µM (titrated, usually from 53.6 µM), for inactives: at the highest dose activity, negative = inhibition, hits mostly inhibitors; 310,000 compounds, 3.5% hits;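 note: Gal4-VP16 expression switched on by copper sulfate through the metallothionein promoter; potency is the fitted concentration of half-maximal effect; % is set by controls: 0 for no effect and ±100 for the full control effect; nearly all actives have a fitted effect of over 50% in size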
RORgamma inh: qHTS for inhibitors of ROR gamma transcriptional activity; Nuclear receptor ROR-gamma (Mus musculus), P51450; Drosophila S2 Gal4-RORgamma UAS-luciferase reporter, 20 h; Potency, µM (top dose mostly 53.6 µM), for the others: at the top dose activity change, negative = inhibition, usual class: inhibitors; 310,000 compounds, 5.4% hits; AID 2551, 2010; note: potency is the fitted concentration of half-maximal effect; % is set by controls: 0 for no effect and ±100 for the full control effect; nearly all actives have a fitted effect of over 60% in size
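Read-out: Photinus luciferase luminescence; inhibitors lower reporter signal. Insect Schneider cells with Gal4-ROR gamma fusion under metallothionein promoter, UAS reporter; 700 uM final copper sulfate induction, 20 hr, ambient temperature.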
CBFb-RUNX1 inh: qHTS Assay for Compounds Blocking the Interaction Between CBF-beta and RUNX1 for the Treatment of Acute Myeloid Leukemia. Potency, µM (doses to about 59.8 µM), without a hit: at the highest dose activity, negative = inhibition, usual class: inhibitors. 230,000 tested, under 10 active. AlphaScreen CBFb-His/RUNX1-biotin binding, biochemical. AID 1477, 2009; note: % of control where 0% means no effect
Target sequence (Q01196 whole entry, looked up): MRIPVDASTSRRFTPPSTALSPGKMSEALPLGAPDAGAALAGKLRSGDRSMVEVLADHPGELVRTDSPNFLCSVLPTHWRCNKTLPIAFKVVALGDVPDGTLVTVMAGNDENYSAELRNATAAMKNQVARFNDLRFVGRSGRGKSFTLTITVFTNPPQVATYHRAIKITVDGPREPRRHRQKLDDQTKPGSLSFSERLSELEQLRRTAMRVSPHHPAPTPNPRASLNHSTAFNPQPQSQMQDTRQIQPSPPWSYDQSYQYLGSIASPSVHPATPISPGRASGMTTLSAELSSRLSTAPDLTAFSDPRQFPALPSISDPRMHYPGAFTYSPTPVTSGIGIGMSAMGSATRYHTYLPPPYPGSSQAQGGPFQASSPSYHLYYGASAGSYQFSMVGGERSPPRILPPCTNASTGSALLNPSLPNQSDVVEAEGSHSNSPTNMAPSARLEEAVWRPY
Target sequence (Q13951 whole entry, looked up): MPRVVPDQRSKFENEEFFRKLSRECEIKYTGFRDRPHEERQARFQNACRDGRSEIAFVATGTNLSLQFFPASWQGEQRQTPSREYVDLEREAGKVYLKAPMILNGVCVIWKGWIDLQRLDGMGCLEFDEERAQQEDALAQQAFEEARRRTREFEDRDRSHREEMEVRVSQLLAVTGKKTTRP
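CBFb-His/RUNX1-biotin, 30 nM each, preincubated 20 min RT; compound 15 min RT; Ni + streptavidin beads 50 ng each, 90 min RT; AlphaScreen read.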
MBNL1-CUG inh: qHTS Assay for Inhibitors of MBNL1-poly(CUG) RNA binding; Potency, µM (doses to about 57.5 µM), for inactives: at the top dose activity change, negative = inhibition, most hits filed as inhibitors; 280,000 compounds, 0.036% hits; AID 2675, 2010; TR-FRET MBNL1-His/biotin-(CUG)12 binding, 665/545 ratio; Muscleblind-like protein 1 (Homo sapiens), Q9NR56; active = well fitted inhibition curve with a large enough effect in the signal ratio, with a control signal flat, not every such curve was filed as active; inconclusive = small, poorly fitted or top-dose-only effect, or effect the other way, or a change in a side signal; inactive = no such curve, though single readings can be large or run the other way; the % refers to the signal ratio; note: potency is the fitted concentration of half-maximal effect; % is set by controls: 0 for no effect and ±100 for the full control effect
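MBNL1-His + Biotin-(CUG)12, cpd titration 92 nM–58 uM; Tb anti-His Ab 0.055 ng/ul, SA-XL665 5 nM (final); 60 min RT; ratiometric 665/545 nm, Ex 340 nm; normalized to buffer and full-complex controls.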
CtBP-E1A blk: qHTS Assay for Inhibitors of the CtBP/E1A Interaction | AlphaScreen GST-E1A/His-CtBP binding, 1536-well; hits give low values | activity change, % (test concentration not listed) | 340,000 compounds, 0.49% hits | AID 651724, 2012; in the data active = activity change below about -65%; inconclusive = mostly about -30% to -63%; note: % is set by controls: 0 for no effect and ±100 for the full control effect
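Protein mix (5X: 125 nM each GST-E1A, His-CtBP) was incubated with pinned compound 2 h at 37 deg C in dark, in 50 mM Tris pH 8.0 buffer with 300 mM NaCl. Glutathione donor and nickel acceptor beads followed; AlphaScreen signal read after 1 h.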
Six1-Eya2 blk: qHTS Assay for Inhibitors of the Six1/Eya2 Interaction; AlphaScreen GST-Six1/His-Eya2 binding, biochemical; hits give low values; activity change, % (test concentration not listed); AID 651725, 2012; 360,000 compounds, 0.56% hits; Homeobox protein SIX1 (Homo sapiens) + Protein phosphatase EYA2 (Homo sapiens), …; in the data active = activity change below about -65%; inconclusive = mostly about -30% to -63%; note: % is set by controls: 0 for no effect and ±100 for the full control effect
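Compounds are tested against tagged Six1 and Eya2 proteins bridged by glutathione donor and nickel acceptor beads; after a one-hour incubation at 37 °C without light, AlphaScreen emission is recorded.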
* = called active by the depositor; u = inconclusive; x = no result given; ! = a repeat was not active. This is a sample that favours compounds with a hit; in the whole collection about 5.5% have one here. Unless noted, calls come from the whole dose curve; as a rule, active = well fitted curve in the direction sought with a large enough effect; inconclusive = small, poorly fitted or top-dose-only effect, or another doubt; inactive = no such curve, though single readings can be large; an effect the other way counts as inactive or inconclusive.

SMILES | Gal4-VP16 FLuc | RORgamma inh | CBFb-RUNX1 inh | MBNL1-CUG inh | CtBP-E1A blk | Six1-Eya2 blk
COC(=O)c1cc(S(=O)(=O)NCC2CCN(CCc3cccs3)CC2)c[nH]1 | 1% | -5% | x | -5% | 2 | 0
COc1cccc(C(=O)Cn2c(=N)n(C)c3ccccc32)c1 | u | 10µM* | -8% | 4% | -1 | 5
COC(=O)c1c(C)cc(C)n2c1nc1ccccc12 | -6% | 10µM* | 8% | 25% | 1 | 5
CC1=C(C)/C(=N\OS(=O)(=O)c2ccc(C)cc2)C=CC1=O | 2µM* | 5µM* | 8% | 4% | 4 | 7
O=C(C1CCC1)N(CCc1ccccc1)Cc1nc2ccccc2c(=O)[nH]1 | 7.9µM* | 1.8µM* | 1% | -3% | -1 | -1
O=C(CNC(=O)c1ccc(Br)o1)OCc1ccc(Br)cc1 | x | x | x | x | -20 | -2
Cc1ccc(Cl)cc1NC(=S)NCCCSC1CCCCC1 | u | 2µM* | -2% | -3% | -10 | -5
O=C(Nc1ccc(F)cc1)c1nc[nH]c1C(=O)Nc1ccccc1[N+](=O)[O-] | -11% | u | 12% | -20% | 4 | -1
COc1cc(CNCc2ccccn2)ccc1OCc1ccccc1Cl | u | 14µM* | -22% | x | -29 | -27
CCOC(=O)c1sc(Nc2nc3ccc(OC)cc3s2)cc1C | 1% | u | -2% | 34% | 1 | 2
O=C(COC(=O)c1ccc(Br)c(S(=O)(=O)N2CCOCC2)c1)NCCc1ccccc1 | x | x | x | x | 9 | 15
O=C(/C=C/c1ccc(Cl)cc1)NC(=S)NN1CCCCC1c1cccnc1 (configuration not stated) | u | 2µM* | 8% | -9% | x | x
CCN(CC(=O)NCCc1ccc(S(N)(=O)=O)cc1)Cc1nc2cc(OC)c(OC)cc2c(=O)[nH]1 | 0% | -26% | -15% | -4% | -7 | 11
O=C(Nc1nc2ccccc2s1)c1cnccn1 | 5µM* | 3.2µM* | -2% | 1% | 9 | -8
COc1cccc(OC)c1C(=O)NC(=S)N1CCN(c2ccc(C(F)(F)F)cc2[N+](=O)[O-])CC1 | 22µM* | 7.1µM* | -25% | 8% | -18 | -25
CCCOc1cccc(C(=O)NC(=S)Nc2ccccc2)c1 | u | 8.9µM* | 3% | -12% | 0 | 3
COc1cc(C(=O)Nc2cccc3ncccc23)cc(OC)c1OC | -14% | 35µM* | 9% | 6% | 6 | -2
COc1ccc(C(C)NC(=S)NCc2ccc(F)cc2)cc1 (configuration not stated) | 1µM* | 5.6µM* | x | -14% | -5 | -7
CCC(C(=O)O)P(=O)(c1ccc(Cl)cc1)c1ccc(Cl)cc1 (configuration not stated) | 3% | -2% | 4% | -3% | 1 | 5
COc1cc(C(=O)NC(=S)Nc2ccccc2N2CCCC2)cc(OC)c1OC | 4µM* | 4.5µM* | x | -3% | u | u
COc1ccc2[nH]c(C)c(CCNC(=S)Nc3ccc(F)cc3)c2c1 | 3.5µM* | 4µM* | -16% | -5% | x | -9
Cc1nc(SCC2(C)CC2(Cl)Cl)n[nH]1 (configuration not stated) | 17% | 18% | 2% | -2% | 4 | 8
CC(=O)Nc1ccc2ccccc2c1 | 5% | 33% | 14% | -1% | 5 | 0
Cc1cccc(C(=O)NNC(=S)NC(=O)c2ccccc2)c1 | x | x | x | x | -24 | 0
Cc1cccc(CSCCNC(=S)Nc2ccccc2)c1 | 5.6µM* | 5.6µM* | -6% | -6% | 2 | -6
SMILES | Gal4-VP16 FLuc | RORgamma inh | CBFb-RUNX1 inh | MBNL1-CUG inh | CtBP-E1A blk | Six1-Eya2 blk
Cc1cc2c(NC3CCCCC3)ncnc2s1 | 13µM* | u | x | -3% | 1 | -9
COc1cccc(/C=N/Nc2ccnc(=O)[nH]2)c1O | 8.9µM* | 4µM* | x | u | -92* | -76*
Cc1ccccc1NC(=S)NCC1CCC(CNC(=S)Nc2ccccc2C)CC1 (configuration not stated) | -4% | 16% | 12% | -8% | 4 | 4
COc1ccc(S(=O)(=O)N(C)C[C@H]2Oc3ccc(NC(=O)C4CC4)cc3C(=O)N([C@H](C)CO)C[C@@H]2C)cc1 | x | x | x | x | 0 | 7
Cc1ccc2nc(N/N=C/c3ccccc3F)nc(-c3ccccc3)c2c1 | 11µM* | u | 22% | -10% | 20 | -2
Cc1cc2nc(C(C)(C)C)c(Cc3ccccc3C(F)(F)F)n2c(C)c1Br | x | x | x | x | 1 | -2
O=C(NN=C1CCC(c2ccccc2)CC1)c1cc2c(s1)CCCC2 (configuration not stated) | -1% | -12% | 5% | -23% | -1 | -3
Cn1c(N)c(C(=O)Nc2ccc(-c3ccccc3)cc2)sc1=S | -2% | 3% | 7% | u | -24 | -25
CCCCNC(=S)NNC(=O)c1ccoc1C | 14% | 8.9µM* | 1% | 2% | 17 | 6
O=C(CCl)N(C/C=C/c1ccccc1)c1ccc2c(c1)OCCO2 | u | 13µM* | -12% | 8% | -2 | -3
CCC(C)c1c(NS(=O)(=O)c2ccc(C)cc2)o[nH]c1=O (configuration not stated) | x | x | x | x | 6 | 1
CN1OC[C@@H]2CN(C(=S)Nc3ccc(C#N)cc3)[C@H](c3ccc(N4CCCCC4)cc3)C[C@@H]21 | x | x | x | x | -10 | -11
CCCCC(=O)NC(=S)Nc1cccc(NC(=O)c2ccccc2)c1 | 7.9µM* | 2.2µM* | 24% | -8% | -22 | 3
COc1ccccc1N1CCN(C(=O)C(C)CS(=O)(=O)c2ccc3c(c2)NC(=O)CS3)CC1 (configuration not stated) | -1% | -3% | x | -4% | x | -8
CCCCc1ccc(NC(=S)NCCc2ccc(S(N)(=O)=O)cc2)cc1 | 8.9µM* | u | 3% | -6% | 5 | -1
CC(C)C(=O)N1CCN(c2ccc(NC(=S)NC(=O)c3cc4ccccc4o3)cc2)CC1 | u | 5µM* | x | -5% | -12 | 8
O=C(OCc1cn([C@@H]2CN(C(=O)c3cccs3)[C@@H](c3ccccc3)C[C@H]2O)nn1)c1ccccc1 | x | x | x | x | 0 | -10
Cn1cccc1-c1cc(C(=O)N/N=C/c2ccccc2Cl)[nH]n1 | u | 19% | x | 4% | -29 | -23
